Assay results published in the supplement of paper PMC6555819.

system: RXRa DBDmut IVT, anti-RXR (DBD mutation: RXRa K156A/R161A, NR concentration 90 nM); experiment: PBM binding z-score (relative to random genomic background probes); higher = stronger binding; sequences stand for … in GC…GCGATTGACAGCGTAGAATGAAGG
Method in brief: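 Probes were double-stranded and carried 34-nt variable regions with direct-repeat seeds, single-nucleotide variants, half-site ablations and random human genomic background sequences, printed on custom Agilent 4×180K protein-binding microarrays. Arrays were incubated 1 h with ligand-free nuclear receptor dimers in PBS pH 7.4, 2% milk, 0.02% Triton X-100, 1 mM DTT, 0.2 mg/mL BSA and 0.4 mg/ml salmon testes DNA. Antibodies against each partner (one per run) detected binding, and scanned fluorescence was regression-normalized. Binding z-scores use the random background probes as reference.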

Row | Sequence | PBM binding z-score
1 | CGTCCAAGGTTAGAGAGGTCAGTGAATGCCGAGT | 1.67
2 | TCTAGCTGGCCAGAGGGTCACTCAAGAGGTACGG | -0.123
3 | TCTATTAGTTGAGTAGGGCAACCGAAACAGCGGA | 0.368
4 | GGAACGAGGGCAAAGTTGAGAGCATCTGTCGACG | 2.46
5 | CCTATGAGTTGACCATAAGGGCAACCGAAGCTCG | 0.755
6 | CAAACTAGGTCACGAAAGGTCAAAGTAGAATGAC | 2.39
7 | GCTAGCAGGACATTTGGGTCACTCAATGACGGGC | 0.736
8 | GCGACTGGGGCAAAGCAGGTTACCAAAAGGTTGG | -0.337
9 | CCTAGTTCGTCAGGAGGTCACACACCGGATATGA | 3.1
10 | GCTGCTAGGTCAATTGATGGTCAGCTAAAGCTCG | 1.37
11 | TCTTGTACATCAAAGGTTAAGAAAGCCGAAGCCT | 1.09
12 | ACTAGTTGGTCAGCTGACGTCACACACAATTCGG | 0.433
13 | ATATGTAGGTTATCGGGTCGTTCAGTTTGCGCAT | 1.06
14 | TCTTGTAGATCCATAGAGGTTAAGAAAGTGCGCT | 0.691
15 | TCTGCTAGGTCACCGATGGTCAGCTAATCTGCTA | 0.891
16 | AGTCAAAGTTCAGGACGAGCTAACGTAAAGCACG | 2.68
17 | ACTATGAGTTGACTTAGGGCAACCGATACGACGC | 1.49
18 | CCTACTGGGCCAAAAAGGTCATTGACGCCGATAA | 0.774
19 | GCGACTGGGGCACCAGCAGGTTACCATAACTTAA | -0.795
20 | TGTCAAAGTTCAAGGGTAACGTAAGTATCCACAC | 3.72
21 | CCTACTGGGTCAAAAAGGTCATTGATGCCGATAA | 1.56
22 | TTACCAGGGTGAGCTGAGGTCGTTGATCCAACTC | -0.148
